# Reference: PMC13423814
# Key:
# Peroxiredoxin-1 = Peroxiredoxin-1 (UniProt Q06830)
# [1] = biological target: DNA replication licensing factor MCM2 (UniProt P49736)
# Histone H4 = Histone H4 (UniProt P62805)
# [2] = biological target: Serine/arginine-rich splicing factor 1 (UniProt Q07955)
# Chain of Serine/arginine-rich splicing factor 1 (Q07955 whole entry): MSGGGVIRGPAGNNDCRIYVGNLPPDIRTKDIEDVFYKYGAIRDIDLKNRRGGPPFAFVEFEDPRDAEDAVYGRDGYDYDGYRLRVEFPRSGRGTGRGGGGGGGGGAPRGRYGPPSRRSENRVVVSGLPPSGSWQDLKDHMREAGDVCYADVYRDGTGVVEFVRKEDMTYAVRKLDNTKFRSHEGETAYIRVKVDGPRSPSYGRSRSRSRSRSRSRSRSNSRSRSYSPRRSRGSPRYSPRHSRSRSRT
# Chain of Peroxiredoxin-1 (Q06830 whole entry): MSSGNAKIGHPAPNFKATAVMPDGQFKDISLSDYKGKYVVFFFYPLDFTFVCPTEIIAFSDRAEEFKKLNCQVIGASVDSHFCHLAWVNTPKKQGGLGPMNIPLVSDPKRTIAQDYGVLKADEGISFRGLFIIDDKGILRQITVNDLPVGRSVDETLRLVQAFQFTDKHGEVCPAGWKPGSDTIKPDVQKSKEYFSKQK
# Chain of DNA replication licensing factor MCM2 (P49736 whole entry): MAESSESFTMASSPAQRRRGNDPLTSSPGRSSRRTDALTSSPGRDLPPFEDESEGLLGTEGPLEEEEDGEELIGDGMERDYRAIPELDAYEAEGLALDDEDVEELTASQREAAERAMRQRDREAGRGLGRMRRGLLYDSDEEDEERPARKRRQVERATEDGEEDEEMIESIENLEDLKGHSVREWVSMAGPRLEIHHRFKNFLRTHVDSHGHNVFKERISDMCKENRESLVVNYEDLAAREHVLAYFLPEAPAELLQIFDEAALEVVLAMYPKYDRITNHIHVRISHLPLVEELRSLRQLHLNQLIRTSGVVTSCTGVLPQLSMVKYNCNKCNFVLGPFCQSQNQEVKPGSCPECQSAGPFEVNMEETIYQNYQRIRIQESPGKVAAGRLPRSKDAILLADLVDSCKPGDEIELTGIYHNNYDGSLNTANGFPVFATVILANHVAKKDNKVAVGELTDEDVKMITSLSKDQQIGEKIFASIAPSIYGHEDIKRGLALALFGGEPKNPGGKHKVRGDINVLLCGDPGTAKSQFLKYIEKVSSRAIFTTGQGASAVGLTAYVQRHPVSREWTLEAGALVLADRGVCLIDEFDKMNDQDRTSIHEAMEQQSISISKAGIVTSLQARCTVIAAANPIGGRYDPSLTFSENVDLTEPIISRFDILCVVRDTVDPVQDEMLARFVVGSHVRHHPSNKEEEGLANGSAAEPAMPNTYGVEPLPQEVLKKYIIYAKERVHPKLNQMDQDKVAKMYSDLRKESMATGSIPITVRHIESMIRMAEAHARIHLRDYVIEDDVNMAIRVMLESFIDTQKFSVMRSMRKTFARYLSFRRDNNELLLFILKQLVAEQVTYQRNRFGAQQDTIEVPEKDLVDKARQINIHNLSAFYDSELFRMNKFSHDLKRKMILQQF
substance,measurement,setting,value
"Putative keratin-87 protein, A6NCN2",listed as a hit,Peroxiredoxin-1,yes
"DNA replication licensing factor MCM3, P25205",listed as a hit,[1],yes
"Prelamin-A/C, P02545",listed as a hit,Histone H4,yes
"RNA-binding motif protein, X chromosome, P38159",listed as a hit,[2],yes
